Structures are written as SMILES.

The assay deals with HepG2. As to the kind of experiment: GSK_TCMDC: Percent inhibition of human HepG2 cell line. Test compounds present at 10uM. The format is functional.
In general, Inhibition refers to the share of the control response that was lost under treatment. A lower Inhibition goes with little suppression. Turning to `Cl.Oc1ccc(Cc2cc(Oc3c(I)cc(CCc4ncc[nH]4)cc3I)ccc2O)cc1`, the Inhibition was 10%.

With `O=C(NCCNc1ccnc(Nc2ccc(F)cc2)n1)c1cc2ccccc2s1`, the Inhibition worked out at 0%.

Take `COc1ccc(C2CC(=O)C3=C(C2)NC(C)=C(C(=O)OC2CCCC2)C3c2cccc(O)c2)cc1OC` (stereo not given): the Inhibition is recorded as 8%.

Molecule `CCOc1cc(C(=O)NCCN(C(C)C)C(C)C)ccc1-c1nc2cc(Cl)ccc2[nH]1` yielded an Inhibition of 4%.

For the molecule `CC(=O)N1N=C(c2ccccc2)Sc2c1nc(-c1ccc(Cl)cc1)n2C(C)=O`, the Inhibition is on record as 0%.

For the molecule `O=C1C2C(c3ccc(Cl)c(Cl)c3)N3CC(OCc4ccccc4)CC3(C(=O)O)C2C(=O)N1c1ccc(Br)cc1` (stereo not given), the Inhibition was 14%.

Consider `O=C1CN(C(=O)CCC2CCCC2)C(c2ccc(F)cc2)c2cc(F)ccc2N1` (stereo not given), for which the Inhibition is reported as 12%.

Molecule `CCc1cc2c(=O)c(-c3nc(C)cs3)c([C@H](N)Cc3ccc(O)cc3)oc2cc1O.O=C(O)C(F)(F)F` showed an Inhibition of 11%.

In turn, `Cc1c(S(=O)(=O)Nc2ccc3nccc(N4CC(C)NC(C)C4)c3c2)sc2ccc(Cl)cc12.Cl` (stereo not given) yielded an Inhibition of 0%.

Molecule `N#Cc1cc([N+](=O)[O-])ccc1-n1nc(-c2cccc(Cl)c2)n(CC2CCCO2)c1=S` (stereo not given) came in with an Inhibition of 0%.

The molecule `Cl.c1cc(-c2cc3ccc(C4=NCCN4)cc3[nH]2)ccc1C1=NCCN1` gave an Inhibition of 15%.

As to `Cc1nc(NC2=NCN(CCCN3CCOCC3)CN2)nc2c(C)cccc12`, the Inhibition is 17%.

On to `Cn1nc(-c2cccc(CN[C@@H]3CCc4ccc(O)cc43)c2)c2cnc(NC3CCCC3)nc21`, for which the Inhibition is recorded as 6%.

In the case of `CCC(C)NS(=O)(=O)c1ccc2nc(Nc3ccc(C)c(Cl)c3)n([C@H](C)C(C)(C)C)c2c1` (stereo not given in full), the Inhibition was 8%.

On to `c1ccc([C@H]2CN3CCSC3=N2)cc1` [LEVAMISOLE], for which the Inhibition is on record as 11%.

For `CCCN(CCC)CCCN(CCCN(CCC)CCC)c1cc(C)nc(Nc2ccc(Cl)cc2)n1.Cl`, the Inhibition is 34%.

`Cl.O=S(=O)(NCCCN1CCOCC1)c1ccc2nccc(Nc3ccc(Oc4ccccc4)cc3)c2c1` came in with an Inhibition of 1%.

Take `CCN(CC)CCCC(C)Nc1c(-c2ccc(C)cc2)cnc2ccccc12` (stereo not given): the Inhibition is recorded as 8%.

The molecule `C#CCOc1ccc(N2C(N)=NC(N)=NC2(C)C)cc1.Cl` showed an Inhibition of 43%.

The molecule `CC(=O)Nc1cccc(-c2cnc(N)c3cc(-c4ccc5c(c4)OCO5)ccc23)c1` yielded an Inhibition of 100%.

With `COc1cccc(CNC(=O)c2cc(CNCc3ccccc3)ccc2-c2cccc(CNCc3ccc(-c4ccccc4)cc3)c2)c1.O=C(O)C(F)(F)F`, the Inhibition stood at 22%.

In turn, `CN1CC=C(c2csc3ccc(NC(=O)Nc4ccc(-c5ccncc5)c5ccccc45)cc23)CC1` displayed an Inhibition of 20%.

The molecule `Cl.NC(=O)N1CCN(Cc2ccc(Br)cc2)CC1` yielded an Inhibition of 83%.

`COc1ccccc1C1CC(c2ccc(Br)cc2)=NN1C(=O)c1ccccc1` (stereo not given) came in with an Inhibition of 12%.

For the molecule `COc1ccc(CCNC(C)Cc2ccc(C(=O)Nc3ccc(CC(C)NCCc4cccc(Cl)c4)cc3)cc2)cc1` (stereo not given), the Inhibition worked out at 99%.

With `CCCCC(=O)Nc1ccc(Nc2nc(C)cc(N3CCCC3)n2)cc1`, the Inhibition came to 38%.

In the case of `COc1cc2c(cc1OC)C(c1ccc(Br)cc1)CN(C)CC2.Cl` (stereo not given), the Inhibition was found to be 8%.

In turn, `O=C(/C=C/c1ccc(Cl)c(Cl)c1)NCCCCCN1CCC(NC(=O)c2cccc(Cl)c2)CC1` yielded an Inhibition of 12%.

`CCN(C(=O)c1ccc(NC(=O)c2cccs2)cc1)c1nc2c(C)cccc2s1` registered an Inhibition of 24%.

The molecule `CC(C)(CNC(=O)[C@@H]1CCCN(CCOc2ccc(F)c(F)c2)C1)c1nc(-c2ccc(Cl)c(O)c2)c(-c2ccncc2)[nH]1.Cl` had an Inhibition of 72%.

`COc1ccc(CNCc2cccc(-c3cccc(-c4nc5cccc(C)c5[nH]4)c3)c2)cc1.O=C(O)C(F)(F)F`: the Inhibition was determined as 31%.

Take `Cl.O=C(c1ccc(Cl)cc1)C1CCN(CCCOc2ccc3c(c2)CCNCC3)CC1`: the Inhibition came to 78%.

`O=C(Nc1cccc(-c2ccc(NCCCN3CCCC3)nc2)c1)c1ccccc1` gave an Inhibition of 22%.

In the case of `CS(=O)(=O)CCNc1nccc(N2CCc3ncnc(Nc4ccc(OCc5cccc(F)c5)c(Cl)c4)c3C2)n1`, the Inhibition is given as 8%.

`COc1nc2c(CCN3CCC(NCc4ccc5c(n4)NC(=O)CO5)CC3)c(Cl)cnc2cc1F.Cl`: the Inhibition came out at 17%.

The molecule `CCCOc1ccc(C=C(CC(=O)O)c2nc3ccccc3s2)cc1OCC` came in with an Inhibition of 7%.

With `Cc1ccc(CN(Cc2ccc(C(=O)N(C)C)cc2)Cc2ccc3c(c2)OCCO3)cc1C`, the Inhibition is 10%.

`CS(=O)(=O)c1ccc(CNCc2cccc(-c3cccc(-c4nc5cc(F)ccc5[nH]4)c3)c2)cc1.O=C(O)C(F)(F)F`: the Inhibition was found to be 11%.

For the molecule `COc1cc2nc(N3CCC(CNCc4ccc(-c5ccc(C(F)(F)F)cc5)cc4)CC3)nc(N)c2cc1OC`, the Inhibition is 99%.

Regarding `CN1CCN(c2nsc3ccc(-c4ccc(NC(=O)Nc5ccccc5)cc4)cc23)CC1.O=C(O)C(F)(F)F`, the Inhibition turned out to be 38%.

The values are drawn from ChEMBL document CHEMBL1157539, “Thousands of chemical starting points for antimalarial lead identification” (Nature, 2010).
